This is part of a sample that, as a whole, favours compounds with a hit. Of some 79,000 tested, about 15% had one in any assay. Unmarked numbers belong to inactive results. The source made the active and inactive calls. No stated cut-off is given here; in the data, active means growth inhibition above about 70%; inactive means the rest.
Assays:
[1] = NCI Yeast Anticancer Drug Screen. Data for the rad50 strain (AID 155);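 further: 0% = growth of vehicle-only cultures of the same strain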; conditions: S. cerevisiae rad50 strain growth inhibition; at 50.0 µM; active compounds read high
In short: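 A DNA repair-deficient yeast mutant serves as the test organism; compound-induced growth inhibition is calculated against vehicle-treated cells.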

[2] = NCI Yeast Anticancer Drug Screen. Data for the mec2-1 strain (AID 157); conditions: S. cerevisiae mec2-1 strain, at 50.0 µM, active compounds read high
In short: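 Compounds were applied to mec2-1 yeast cells. Their growth was then compared with that of vehicle-treated cultures to give growth inhibition.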

[3] = NCI Yeast Anticancer Drug Screen. Data for the sgs1 mgt1 strain (AID 161);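 further: 0% = growth of cultures given vehicle only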; conditions: S. cerevisiae sgs1 mgt1 strain, at 50.0 µM, active compounds read high
In short: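 Growth of a repair-deficient yeast mutant was monitored after compound treatment and expressed as inhibition relative to vehicle-treated cultures.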

[4] = NCI Yeast Anticancer Drug Screen. Data for the cln2 rad14 strain (AID 165);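 further: 0% = growth equal to vehicle treated cultures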; conditions: S. cerevisiae cln2 rad14 strain, at 50.0 µM, active compounds read high
In short: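 Strain: cln2 rad14 yeast, altered in cell cycle control and DNA damage repair. Read-out: growth inhibition vs vehicle.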

[5] = NCI Yeast Anticancer Drug Screen. Data for the bub3 strain (AID 167); conditions: S. cerevisiae bub3 mutant strain, at 50.0 µM, active compounds read high
In short: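 Inhibition values come from growth of compound-treated mutant yeast normalised to vehicle-treated controls.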

[6] = NCI Yeast Anticancer Drug Screen. Data for the mlh1 rad18 strain (AID 175); conditions: S. cerevisiae mlh1 rad18 strain growth inhibition; at 50.0 µM; active compounds read high
In short: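 A repair-deficient yeast strain is exposed to test compound, and growth is scored relative to vehicle-treated controls.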

Structure (SMILES) | growth inhibition [1] | growth inhibition [2] | growth inhibition [3] | growth inhibition [4] | growth inhibition [5] | growth inhibition [6]
Cn1ncc2c(=O)[nH]c(=S)[nH]c21 | -9.6% | -4.4% | -5.65% | -32.1% | -2.3% | 3.6%
O=C(Cl)C(c1ccccc1)N1C(=O)c2ccccc2C1=O (stereo unspecified) | 7.15% | 2.15% | 0% | -38.5% | -4% | 0.95%
CCC/C=N/NC(=O)CCCCCCCCCCCCCCCCC | 7.35% | 7.95% | 16.9% | -8.2% | 7.7% | 14.3%
COc1ccc(C2OC3=C(Nc4ccc([N+](=O)[O-])cc4N3)C2=O)cc1 (stereo unspecified) | -7.25% | -19.3% | -16.8% | -5.35% | -37.9% | -5.8%
Cc1cc(C)c2c(c1)Nc1ccccc1P2c1ccccc1 (stereo unspecified) | 11.2% | 14.2% | 48.2% | 31.1% | 44.6% | 53.6%
NC(=S)Nc1ccccc1Cl | -14.3% | -6.2% | 15.6% | -18.1% | -10.8% | 10.6%
CC(=O)N(C(C)=O)c1ccc2c(c1)Cc1ccccc1-2 | 14.9% | -12.9% | 17.4% | 3.85% | 35.3% | 15.1%
O=C(O)C1C2C=CC(O2)C1C(=O)Nc1ccccc1 (stereo unspecified) | 13.7% | 3.5% | 7.5% | -1.9% | -19.4% | 8.3%
CNCCN(C)Cc1ccccc1 | -17.4% | -24.6% | -3.8% | 11% | 10.7% | -8.3%
C/C=C/C(=O)N(CC)c1ccccc1 | 37.2% | -2.25% | 10.8% | -8.35% | 2.9% | 33.8%
O=C1OC(c2ccc(Cl)c3ccccc23)c2ccccc21 (stereo unspecified) | 58.6% | 19.2% | 34.4% | 28.6% | 12.8% | 43.3%
COc1ccc(OC)c2c(NCCNCCO)cc(NCCNCCO)nc12 | 15.2% | -4.75% | -15.7% | 0% | -3.2% | 7.5%
c1ccc2c(c1)ccc1cc3c(ccc4ccccc43)cc12 | 15.3% | -11.3% | 7.9% | 13.2% | 34.6% | 12.4%
OC(Cc1cccnc1)(c1ccccc1)c1ccccc1 | -0.3% | -40.4% | -16.7% | -21.5% | -13.9% | -0.4%
Clc1ccc(-c2csc3nc(-c4cccs4)nn23)cc1 | -0.05% | -16.6% | 16.6% | 1.65% | -6.95% | -5.3%
CCCCC1(C(NC(=O)c2ccccc2Cl)c2ccncc2)C(=O)N(c2ccccc2)N(c2ccccc2)C1=O (stereo unspecified) | 33.8% | 15.8% | 9.15% | 6.35% | 33.5% | 41.5%
COc1cccc(-n2cnc3c(=O)[nH]cnc32)c1 | -18.7% | -13.3% | -10.9% | -34.9% | -5.65% | -40%
O=C1C=C2CCC(c3ccc(O)cc3)CC2CC1 (stereo unspecified) | -3% | 7.6% | -1.6% | 7.65% | -0.45% | -8%
COc1ccc(Br)cc1C1SCC(=O)N1c1nncs1 (stereo unspecified) | 12% | 7.7% | 26.8% | 11.2% | 16.4% | 23.8%
C[Si](C)(C)OC=C1CCCCC1 | 12.1% | -3.95% | -3.55% | -29.2% | -21.4% | 9.7%
CCCCNC(C)=O | 4.5% | -9.15% | -18.5% | -21.6% | -0.95% | -1.7%

Structure (SMILES) | growth inhibition [1] | growth inhibition [2] | growth inhibition [3] | growth inhibition [4] | growth inhibition [5] | growth inhibition [6]
COc1cc(C2C3=C(CCCC3=O)N(c3ccc(C)cc3)C3=C2C(=O)CCC3)c([N+](=O)[O-])cc1OC | -10.8% | -4.2% | 2.65% | 2.2% | 4.3% | -0.3%
Nc1nc(N)nc(CNc2c(Br)cc(Br)cc2Br)n1 | 12% | 24.6% | 16.5% | -9.25% | -10.2% | 4.95%
NC(=S)N/N=C/c1cc(=O)c2cc(Cl)ccc2o1 | -0.05% | 11.8% | 42.3% | 45.8% | 7.95% | 55%
O=C(CC(O)(C(F)(F)F)C(F)(F)F)c1ccc(Br)cc1 | 4.35% | 19.6% | 5.45% | -8.25% | 14.1% | 49.4%
O=C(O)CC(=O)CC(=O)c1ccccc1 | -14.8% | -18.5% | -23.4% | -30.7% | -2.1% | -7.4%
O=C(N/C=C(/c1ccccc1)S(=O)Cc1ccccc1)Nc1ccccc1Cl (stereo unspecified) | -8.45% | -27.6% | 0.85% | -15.2% | -9.7% | -24.9%
COc1cc2c(c(C3(O)C(=O)N(C)c4ccccc43)c1OC)OCO2 (stereo unspecified) | 1.95% | -12.4% | 12.8% | -53.1% | -52.6% | 4.9%
Cc1ccc(NC2=CC(=O)c3ccccc3C2=O)cc1 | 22.4% | 6.45% | 17.8% | -26.9% | 13.8% | 9.45%
COc1c(O)cc2oc(-c3ccc(O)cc3)cc(=O)c2c1O | 11% | -5.7% | 29.8% | 10.8% | 16.2% | -0.05%
NC(=O)c1cc[n+](-c2ccc([N+](=O)[O-])cc2[N+](=O)[O-])cc1 | 19.2% | 0.45% | 27.2% | 34.6% | 19.2% | 56.5%
SCCc1ccccc1 | -8.85% | -35.1% | -8.9% | -14% | 11.9% | -3.15%
COc1ccc(C2(C=O)NC(=O)NC2=O)cc1 (stereo unspecified) | -2.25% | -22.9% | -13.5% | 36% | -2.6% | 9%
CCCNC(=O)c1cccc(-c2cccc(C(=O)NCCC)c2)c1 | 30.1% | -10.3% | 28.4% | 12.3% | 25.4% | 31.6%
O=C(O)COc1cc(Br)cc(Br)c1 | 1.4% | -14.2% | -7.55% | 16% | -3.9% | -1.7%
CCOC(=O)/C=C\C(=O)OCC | 29.7% | 2.55% | 9.35% | 10% | 9.95% | -1.1%
CCOc1ccc(/C=N/O)cc1OCC | -0.3% | -10.1% | -10.2% | -25.6% | -2.1% | -2.6%
COc1cccc(/C=C\C(=O)c2ccccc(=O)c2O)c1OC | 34.5% | 23.4% | 36.8% | -5.4% | 40.5% | 40.9%
COC[C@H]1C(=O)NCC(=O)N2N=CCC[C@H]2C(=O)N(O)[C@H](C)C(=O)O[C@@H](C(C)C)[C@H](NC(=O)[C@@](C)(O)[C@]2(O)CC[C@@H](CC(C)C)[C@H](C)O2)C(=O)N2NCCC[C@@H]2C(=O)N1O | 91.8% (active) | 93.6% (active) | 93.7% (active) | 91.2% (active) | 93.2% (active) | 92.1% (active)
CC(=O)Cc1ccc([N+](=O)[O-])cc1 | -0.1% | -9.25% | -15.9% | -41.7% | 4.15% | 12.2%
CC(C)=CC1CC(=O)C1(C)Sc1ccccc1 (stereo unspecified) | 26.9% | -1.5% | 24.2% | 12.9% | 4.7% | 2.95%
